Assay outcomes deposited in PubChem by National Center for Advancing Translational Sciences (NCATS).
IL1B secr inh: qHTS for Inhibitors of Inflammasome Signaling: IL-1-beta AlphaLISA Primary Screen; THP-1 LPS/ATP IL-1B secretion, AlphaLISA, 16 h; hits give low values; activity change, % at 57.5 µM; 360,000 tested, 4.7% active; in the data active = activity change below about -50%; inconclusive = mostly about -30% to -49%
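THP-1 cells pretreated 1 hr with compounds (up to 57.5 uM final), then stimulated with LPS (250 ng/mL final) plus ATP (1.25 mM final); secreted IL-1B measured by AlphaLISA after 16 hr, decreased signal indicating inhibition.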
HT1080 IDH1KD tx: qHTS for induction of synthetic lethality in tumor cells producing 2HG: qHTS for the HT-1080-IDH1KD cell line; Potency, µM (series often up to 46.1 µM), without a hit: top-dose activity, negative = toxicity, actives largely listed as cytotoxic; HT-1080 IDH1 knockdown viability, ATP luminescence, 48 h; AID 686971, 2013; 360,000 tested, 2% active;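 also: potency is read from the fitted curve at half-maximal effect; 0% = DMSO wells and -100% = cell-free medium wells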
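In this qHTS, HT-1080 cells depleted of IDH1 are exposed for 48 h at 37 °C to compound titrations. Toxicity is scored from CellTiter-Glo luminescence, with DMSO as full viability and medium alone as none.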
TDP1 cell noCPT: qHTS for Inhibitors of human tyrosyl-DNA phosphodiesterase 1 (TDP1): qHTS in cells in absence of CPT | DT40 Tdp1-/- hTDP1 cells, no CPT, ATP luminescence, 48 h | Potency, µM (series often up to 46.2 µM), for the others: at the highest dose activity change, negative = growth inhibition, hits mostly inhibitors | 420,000 tested, 15% active; also: potency is read from the fitted curve at half-maximal effect; nearly all actives have a fitted effect of over 55% in size
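No-CPT arm: Tdp1-/-;hTDP1 DT40 cells (400/well) plus compounds, incubated ≥48 hr at 37 °C. Readout CellTiter-Glo luminescence.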
HT1080-NT tox: qHTS for induction of synthetic lethality in tumor cells producing 2HG: qHTS for the HT-1080-NT fibrosarcoma cell line. HT-1080-NT fibrosarcoma viability, CellTiter-Glo ATP luminescence, 48 h. Potency, µM (highest dose often 46.1 µM), inactives show at the top dose activity, negative = less viability, usual class: cytotoxic. 360,000 tested, 1.6% active. AID 686970, 2013;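 also: NT is the 2HG producing partner of a matched IDH1 knockdown line; potency is read from the fitted curve at half-maximal effect; 0% = DMSO-treated cells and -100% = media-only wells without cells; nearly all actives have a fitted effect of over 55% in size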
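Viability by CellTiter-Glo luminescence after 48 h compound exposure at 37C of HT-1080-NT cells (750/well, RPMI, 5% FBS). % activity scaled between DMSO wells and medium-only wells, then curve-fitted and categorized by curve class.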
ALOX12 inh: Primary qHTS assay for inhibitors of human arachidonate 12S-lipoxygenase (ALOX12): Round 2; Polyunsaturated fatty acid lipoxygenase ALOX12 (Homo sapiens), P18054; purified 12hLO, xylenol orange hydroperoxide absorbance; Potency, µM (top dose mostly 108 µM), for the others: top-dose activity change, negative = inhibition, actives largely listed as inhibitors; 580,000 tested, 1.1% active; AID 1671190, 2021; also: potency is read from the fitted curve at half-maximal effect
Target sequence (P18054 whole entry, looked up): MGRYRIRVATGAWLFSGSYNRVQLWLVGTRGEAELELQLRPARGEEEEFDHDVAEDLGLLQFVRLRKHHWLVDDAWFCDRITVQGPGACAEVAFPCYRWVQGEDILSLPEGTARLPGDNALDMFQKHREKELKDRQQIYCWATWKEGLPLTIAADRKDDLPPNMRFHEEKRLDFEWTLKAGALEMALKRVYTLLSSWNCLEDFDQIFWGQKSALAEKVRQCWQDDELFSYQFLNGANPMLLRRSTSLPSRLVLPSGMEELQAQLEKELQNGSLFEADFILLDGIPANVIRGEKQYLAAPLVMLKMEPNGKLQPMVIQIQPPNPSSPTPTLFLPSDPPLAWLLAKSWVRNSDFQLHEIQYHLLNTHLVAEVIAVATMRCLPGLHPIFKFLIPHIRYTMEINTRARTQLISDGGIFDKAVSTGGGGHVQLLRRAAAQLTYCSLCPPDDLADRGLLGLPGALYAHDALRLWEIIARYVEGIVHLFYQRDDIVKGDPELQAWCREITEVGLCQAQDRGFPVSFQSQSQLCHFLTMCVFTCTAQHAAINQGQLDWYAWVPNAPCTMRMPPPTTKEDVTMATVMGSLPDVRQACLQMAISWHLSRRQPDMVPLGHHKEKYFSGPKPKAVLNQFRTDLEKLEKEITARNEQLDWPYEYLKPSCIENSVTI
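Purified human 12hLO at 150 nM in 25 mM Hepes, 0.01% Triton X-100, pH 7.0, preincubated 15 min at room temperature with compound. Reaction started with 40 uM arachidonic acid, 30 min at room temperature. Hydroperoxide measured by Fe-xylenol orange, 573/405 nm absorbance ratio.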
DT40 TDP1 CPT: qHTS for Inhibitors of human tyrosyl-DNA phosphodiesterase 1 (TDP1): qHTS in cells in presence of CPT; chicken DT40 Tdp1-/-;hTDP1 cells + 20 nM CPT, ATP luminescence, 48 h; Potency, µM (doses to about 46.2 µM), for the others: at the top dose activity change, negative = growth inhibition, usual class: inhibitors; 420,000 tested, 12% active; also: potency is read from the fitted curve at half-maximal effect; nearly all actives have a fitted effect of over 55% in size
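Cell growth measured by CellTiter-Glo luminescence after a minimum 48 h, 37 C compound exposure with 20 nM CPT in Tdp1-knockout DT40 cells stably expressing hTDP1, seeded 400/well; qHTS titration format.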
* hit, by the source's call. Shown is part of a subset that was picked to be rich in hits. Unless noted, calls follow the shape of the dose curve; as a rule, active = well fitted curve in the direction sought with a large enough effect; inconclusive = small, poorly fitted or top-dose-only effect, or another doubt; inactive = no such curve, though single readings can be large; an effect the other way counts as inactive or inconclusive. Unless noted, % is scaled to controls: 0 for no effect and ±100 for the full control effect.

How did Cc1cc(/C=C(\C#N)c2nc3ccccc3s2)cc2c1OC(C)C2 (stereo not given) do in these assays?
ALOX12 inh: -2%

Results for CC(=O)Nc1ccc(CC(=O)NCCC(c2ccccc2)c2ccccc2)cc1 ?
IL1B secr inh: 1; HT1080 IDH1KD tx: 33µM*; TDP1 cell noCPT: 18µM*; HT1080-NT tox: 26µM*; ALOX12 inh: 40%; DT40 TDP1 CPT: 16µM*

How did Cn1c(N)c(C(=O)COC(=O)c2cc(C3CC3)nc3ccccc23)c(=O)n(C)c1=O do in these assays?
IL1B secr inh: -4; HT1080 IDH1KD tx: 2%; TDP1 cell noCPT: 18µM*; HT1080-NT tox: 1%; ALOX12 inh: 9%; DT40 TDP1 CPT: 13µM*

What do the screens show for `CC1=C(C(=O)OC(C)C)C(c2cccs2)C(C(=O)OC(C)C)=C(C)N1`?
IL1B secr inh: -73*; HT1080 IDH1KD tx: inconclusive; TDP1 cell noCPT: 12µM*; HT1080-NT tox: inconclusive; ALOX12 inh: 2%; DT40 TDP1 CPT: inconclusive

How did CCCCOc1ccc(C(C)NC(=O)C2CCCN(S(=O)(=O)CCC)C2)cc1 (stereo not given) do in these assays?
IL1B secr inh: 1; HT1080 IDH1KD tx: -16%; TDP1 cell noCPT: 16µM*; HT1080-NT tox: -5%; ALOX12 inh: -9%; DT40 TDP1 CPT: 12µM*

What do the screens show for `COc1cc(NC(=O)Nc2nc(C(N)C3CCCCC3)cs2)cc(OC)c1OC` (stereo not given)?
IL1B secr inh: -6; HT1080 IDH1KD tx: 21µM*; TDP1 cell noCPT: 23µM*; HT1080-NT tox: -77%; ALOX12 inh: -17%; DT40 TDP1 CPT: 16µM*

Results for O=C(NCC(c1ccc(F)cc1)N1CCOCC1)c1cccnc1Sc1ccccc1 (stereo not given) ?
IL1B secr inh: 10; HT1080 IDH1KD tx: -1%; TDP1 cell noCPT: inconclusive; HT1080-NT tox: 0%; ALOX12 inh: 9%; DT40 TDP1 CPT: -20%

Results for CCn1nc(C)c(CCNC(=O)Nc2ccc(OC)cc2OC)c1C ?
ALOX12 inh: -6%

What do the screens show for `CCCN1CCC(N2CCN(c3cccc(C(F)(F)F)c3)CC2)CC1`?
IL1B secr inh: 51; HT1080 IDH1KD tx: -6%; TDP1 cell noCPT: 21µM*; HT1080-NT tox: inconclusive; ALOX12 inh: -12%; DT40 TDP1 CPT: 23µM*

What do the screens show for `CC(=O)OCC1OC(n2ncc(=O)n(Cc3ccccc3)c2=O)C(OC(C)=O)C1OC(C)=O` (stereo not given)?
IL1B secr inh: 27; HT1080 IDH1KD tx: 14%; TDP1 cell noCPT: -18%; HT1080-NT tox: 8%; ALOX12 inh: -12%; DT40 TDP1 CPT: 12%

What do the screens show for `CCOC(=O)CCN(C)Cc1cccc(OC)c1OC`?
ALOX12 inh: 9%

Results for COc1cccc(CNC(=O)COC(=O)c2cc([N+](=O)[O-])ccc2N2CCCC2)c1 ?
IL1B secr inh: inconclusive; HT1080 IDH1KD tx: -7%; TDP1 cell noCPT: 23µM*; HT1080-NT tox: -3%; ALOX12 inh: 86%; DT40 TDP1 CPT: 16µM*

What do the screens show for `CCc1ccc(NC(=O)CSc2nc3ccccc3c(=O)n2CCCC(=O)N2CCCC2)cc1`?
IL1B secr inh: 20; HT1080 IDH1KD tx: -19%; TDP1 cell noCPT: inconclusive; HT1080-NT tox: -17%; ALOX12 inh: 2%; DT40 TDP1 CPT: 15µM*

How did COc1ccc(C2NC(c3ccc(OC)cc3)C(c3ccccc3)C(=O)C2c2ccccc2)cc1 (stereo not given) do in these assays?
IL1B secr inh: -6; HT1080 IDH1KD tx: -15%; TDP1 cell noCPT: 21µM*; HT1080-NT tox: 1%; ALOX12 inh: 6%; DT40 TDP1 CPT: -23%

How did COc1ccc(NC(=O)C(=O)N2N=C(C(C)C)CC2(O)C(F)(F)F)cc1 (stereo not given) do in these assays?
IL1B secr inh: -12; HT1080 IDH1KD tx: 8.9µM*; TDP1 cell noCPT: 5µM*; HT1080-NT tox: inconclusive; ALOX12 inh: 5%; DT40 TDP1 CPT: 5.8µM*

How did CN(c1ccc(F)cc1)S(=O)(=O)N1CCCC(C(=O)NCc2cccc(Br)c2)C1 (stereo not given) do in these assays?
TDP1 cell noCPT: 12µM*; ALOX12 inh: -8%; DT40 TDP1 CPT: 15µM*

What do the screens show for `Cn1cc([N+](=O)[O-])c(C(=O)NCc2ccccc2)n1`?
IL1B secr inh: -19; HT1080 IDH1KD tx: -4%; TDP1 cell noCPT: -5%; HT1080-NT tox: -2%; ALOX12 inh: inconclusive; DT40 TDP1 CPT: -6%

How did O=C(CSc1ccccc1)OCc1cc(=O)n2nc(C3CC3)sc2n1 do in these assays?
ALOX12 inh: -7%

How did Cc1cccc(-n2ncc3c2CCCC3NC(=O)C2(C)CCNCC2)c1C (stereo not given) do in these assays?
ALOX12 inh: -17%

What do the screens show for `COc1cc(C(=O)NCC(c2cccs2)N2CCc3ccccc32)cc(OC)c1OC` (stereo not given)?
IL1B secr inh: inconclusive; HT1080 IDH1KD tx: -15%; TDP1 cell noCPT: 21µM*; HT1080-NT tox: -17%; ALOX12 inh: -4%; DT40 TDP1 CPT: inconclusive

Results for CC1(c2ccccc2)O[C@@H]2C[C@H]3[C@@H]4CCC5=CC(=O)C=C[C@]5(C)[C@@]4(F)[C@@H](O)C[C@]3(C)[C@]2(C(=O)CO)O1 (stereo not given in full) ?
IL1B secr inh: -67*; HT1080 IDH1KD tx: 0%; TDP1 cell noCPT: inconclusive; HT1080-NT tox: inconclusive; ALOX12 inh: 0%; DT40 TDP1 CPT: inconclusive

How did O=C(Nc1nc(-c2cccs2)cs1)c1cccc(S(=O)(=O)N2CCCCC2)c1 do in these assays?
IL1B secr inh: 0; HT1080 IDH1KD tx: -21%; TDP1 cell noCPT: 26µM*; HT1080-NT tox: -3%; ALOX12 inh: inconclusive; DT40 TDP1 CPT: inconclusive

How did Cc1ccc(NC(=O)CSc2nc3ccccc3c(=O)n2CCn2cc(Cl)cn2)cc1 do in these assays?
ALOX12 inh: 5%

How did CCCN(CC(=O)c1cc(C)n(C)c1C)S(=O)(=O)c1cccc(C(F)(F)F)c1 do in these assays?
IL1B secr inh: -3; HT1080 IDH1KD tx: -7%; TDP1 cell noCPT: inconclusive; HT1080-NT tox: -16%; ALOX12 inh: 0%; DT40 TDP1 CPT: 23µM*
